Shown are actives, neighbours in structure and some others; about 8.1% of the full set was active somewhere.
KB-V1 cytotox: kills drug-selected multidrug resistant KB-V1 cells | KB-V1 MDR cells viability, CellTiter-Glo, 72 h | Potency, µM (titrated, usually from 46.1 µM), most hits filed as cytotoxic | actives 3.4% (n = 400,000); note: % is set by controls: 0 for no effect and ±100 for the full control effect; nearly all actives have a fitted effect of over 60% in size
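KB-V1, DMEM (no phenol red) + 10% FBS; cpd pin-transferred, titration series; 72 h, 37 degrees C; CellTiter-Glo, luminescence. Data normalized, curve-fit.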
MCF10A rereplic: induces DNA re-replication in MCF 10a normal breast cells; MCF 10A DNA re-replication, Hoechst nuclear intensity, 48 h; Potency, µM (doses to about 46.1 µM), for the others: at the highest dose activity, positive = re-replication, most hits filed as activators; actives 2.9% (n = 350,000); AID 624296; note: % of control where 0% means no effect; nearly all actives have a fitted effect of over 50% in size
ELG1 repair inh: blocks ELG1-dependent DNA repair in HEK293T cells | Potency, µM (highest dose often 46.1 µM), for inactives: at the highest dose activity change, negative = inhibition, usual class: inhibitors | HEK293T ELG1-luciferase reporter, luminescence, 16 h; DNA damage induced by 5-fluorouridine | AID 504467 | actives 2.3% (n = 330,000); note: % is set by controls: 0 for no effect and ±100 for the full control effect; nearly all actives have a fitted effect of over 55% in size
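HEK293T cells expressing luciferase-tagged ELG1 (2,000/well) received 5-Fluorouridine plus compound or DMSO for 16 hr at 37 °C. Luciferase was read by ONE-Glo luminescence after 30 min at room temperature.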
KB-3-1 cytotox: kills parental KB-3-1 adenocarcinoma cells; KB-3-1 viability, CellTiter-Glo ATP luminescence, 72 h; Potency, µM (series often up to 46.1 µM), most hits filed as cytotoxic; actives 1.4% (n = 400,000); AID 1347075; note: % is set by controls: 0 for no effect and ±100 for the full control effect; nearly all actives have a fitted effect of over 60% in size
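Cytotoxicity measured as CellTiter-Glo luminescence after 72 h at 37 C. Compound titrations were pinned onto drug-naive KB-3-1 parental adenocarcinoma cells grown in DMEM with 10% FBS, and normalized data fitted to concentration-response curves.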
SW480 rereplic: induces DNA re-replication in SW480 colon adenocarcinoma cells | SW480 DNA re-replication, Hoechst DNA content imaging, 48 h | Potency, µM (highest dose often 46.1 µM), inactives show at the highest dose re-replication activation, hits mostly activators | actives 1.8% (n = 340,000); note: % of control where 0% means no effect; nearly all actives have a fitted effect of over 55% in size
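Compounds, transferred as 23 nL by pin tool, were incubated with cells for 48 hr; DNA content per nucleus was then quantified by Hoechst staining and fluorescence plate imaging.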
* = called active by the depositor; i = inactive; ? = inconclusive; . = not tested or not shown; ! = not confirmed by another sample; [ ] = dose if it differs, or a comment. Calls come from the whole dose curve; as a rule, active = well fitted curve in the direction sought with a large enough effect; inconclusive = small, poorly fitted or top-dose-only effect, or another doubt; inactive = no such curve, though single readings can be large; an effect the other way counts as inactive or inconclusive. Potency is the fitted concentration of half-maximal effect.

SMILES | KB-V1 cytotox | MCF10A rereplic | ELG1 repair inh | KB-3-1 cytotox | SW480 rereplic
CCOc1cc(C(=O)OCC(=O)c2c[nH]c3ccccc23)ccc1OCC(=O)N1CCOCC1 | i | 0.1% | ? | i | -0.8%
COc1ccc(N2C(=O)c3ccc(C(=O)Nc4ccccc4O)cc3C2=O)cc1 | ? | 2.91µM* | -1.4% | i | -40.7%
Cc1cc(C)n2nc(C)c(-c3ccc(Cl)cc3)c2n1 | i | -3.2% | -3.0% | ? | -49.2%
COc1ccc2ccccc2c1CN1CCN(C(=O)c2ccccc2)CC1 | i | 10.5% | 18.4µM* | i | 4.6%
Cc1ccc(C2(C)NC(=O)N(CC(=O)NCCC3=CCCCC3)C2=O)cc1 (stereo not given) | i | -5.2% | 4.9% | i | -1.2%[9.22 µM]
CCOc1cc(N2CCOCC2)c(OCC)cc1NC(=O)c1cnccn1 | i | -0.4% | 10.3µM* | ? | 0.5%
Cc1ccc(NC(=O)CSc2nc3ccccc3nc2N2CCOCC2)cc1 | 18.4µM*! | 10.9% | ? | i | ?
O=C(Nc1c(F)c(F)c(F)c(F)c1F)c1ccc(Br)o1 | i | . | . | i | .
CCOC(=O)C(O)C1CCc2c([nH]c3ccc(C)cc23)C1=O (stereo not given) | 18.4µM* | ? | ? | ? | ?
Nn1c(SCc2ccccn2)nncc1=O | i | -2.3% | -11.9% | i | 1.0%
Cc1cc(C(=O)CSc2nnc(-c3ccc(F)cc3)o2)c(C)n1CC1CCCO1 (stereo not given) | ? | 1.9% | ? | i | -7.1%
C(=C/c1nccc2c1[nH]c1ccccc12)/c1ccc2c(c1)OCO2 | i | ? | ? | i | 20.6µM*
Cc1ccc(NC(=O)c2ccc(OCC3CCCO3)cc2)cc1Cl (stereo not given) | ? | . | . | i | .
COc1ccc2ccccc2c1CN1CCN(C(=O)c2ccco2)CC1 | ? | 8.5% | 20.6µM* | i | 2.1%
COc1ccc(O)c(CN2CCN(C/C=C/c3ccccc3)CC2)c1 | 14.6µM* | 43.0% | ? | i | -7.3%
O=C(NCc1ccc2c(c1)OCO2)c1ccc(C2SCC(=O)N2Cc2ccco2)cc1 (stereo not given) | 20.6µM* | 10.8% | -29.4% | i | -1.9%
N#C/C(=C\c1cn(-c2ccccc2)nc1-c1cccnc1)c1nnc2n1CCCCC2 | ? | -0.6% | 20.6µM* | i | 2.1%
C[C@@H]1C(c2cccc(Cl)c2)=NN(c2ccccc2)[C@H]1C(=O)N1CCOC1=O | i | ? | -23.6% | i | 18.4µM*
CCc1nc(NCc2ccccn2)c2oc3ccccc3c2n1 | ? | 20.5% | 18.4µM* | ? | 7.9%
COC(=O)[C@]12CCCCC=C1N(Cc1cccc3ccccc13)C(=O)[C@H](CC(=O)NCc1cccs1)C2 | 16.4µM* | . | . | ? | .
COc1ccc(C2SCCN2C(=S)Nc2ccc(Cl)cc2)cc1 (stereo not given) | 23.1µM* | -2.4% | 16.1% | ? | 3.6%
CN(C)CC[C@@](O)(c1ccccc1)c1ccccc1Cl | . | -1.4% | . | . | -2.8%
CCOC(=O)C1CCCN(C(=O)c2cc(CN3C(=O)c4ccccc4C3=O)ccc2OC)C1 (stereo not given) | i | 2.7% | 12.6% | i | -4.9%
COc1ccc(OC)c2[nH]c(=O)c(CCNC(=O)c3cc4ccccc4o3)cc12 | i | 2.6% | 18.4µM* | i | 8.1%
CC(C)c1cc(C(=O)O)c2cnn(C(C)C)c2n1 | i | ? | 0.0% | i | ?
SMILES | KB-V1 cytotox | MCF10A rereplic | ELG1 repair inh | KB-3-1 cytotox | SW480 rereplic
CC(C)(C)c1ccc(-c2nc(NCc3cccnc3)c3ccccc3n2)cc1 | ? | 13µM* | ? | i | 9.0%
CC1Cc2ccccc2N1C(=O)CSc1ccccc1 (stereo not given) | 16.4µM* | -3.4% | ? | i | -8.4%
CN(Cc1cnccn1)C(=O)CC1C(=O)NCCN1Cc1c(F)cccc1Cl (stereo not given) | ? | 1.2% | -3.8% | i | -7.3%
CCN(CC)C(=O)[C@@]1(c2ccccc2)C[C@@H]1CN | . | 0.9% | . | . | 0.3%
COc1ccc(CCN2C(=O)CSC2=S)cc1OC | 5.8µM* | 11.6µM* | ? | 6.51µM* | 14.6µM*
CC(=O)c1ccc(N2CCN(C(=O)/C=C/c3ccc(S(=O)(=O)N4CCOCC4)cc3)CC2)cc1 | ? | -33.0% | ? | ? | 24.0%
CCCn1c(SCC(=O)Nc2ccccc2C(=O)OC)nc2c1c(=O)n(C)c(=O)n2C | 5.01µM* | 1.5% | 1.8% | i | -8.7%
COc1cc2oc(-c3ccc(O)cc3)cc(=O)c2c(O)c1OC | ? | 12.0% | ? | ? | -2.2%
CCOC(=O)C1CCC(CN(Cc2ccc(Cl)cc2)S(=O)(=O)c2ccc(F)c(C(=O)Nc3cccc(F)c3)c2)CC1 (stereo not given) | i | . | . | i | .
COc1ccccc1C1C=C(c2ccc(C)cc2)Nc2nnnn21 (stereo not given) | i | -1.9% | ? | i | 5.6%
O=C(CSC(=S)N1CCSCC1)c1ccccc1 | i | ? | ? | i | 3.3%
CC(NO)/C(=N\O)c1cccs1 (stereo not given) | i | 3.66µM* | 3.8% | i | ?
FC(F)(F)c1ccc(Cl)c(Nc2nnc(-c3ccncc3)s2)c1 | i | . | . | i | .
C=CC[C@H](CC(=O)OC(C)(C)C)C(=O)OC[C@@H]1CCCN1C(=O)[C@@H](CC=C)CC(=O)NCCO | ? | -0.8% | 4.6% | i | -1.6%
O=C(Nc1ccccc1)[C@@H]1CCCN1S(=O)(=O)c1ccc(Cl)cc1 | i | 7.5% | -16.8% | ? | -3.1%
Cc1cccc(-n2c3nc(=O)n(C)c(=O)c-3cc3c(C)nn(-c4ccccc4)c32)c1C | ? | . | . | i | .
COc1ccc(-c2nc3ccccc3nc2-c2ccc(OC)c(OC)c2)cc1OC | i | 1.4% | -16.4% | i | 20.1%
CCN1CCN(S(=O)(=O)c2ccc(Cl)c(C(=O)NC3CCCCC3)c2)CC1 | i | 1.5% | 3.4% | i | -0.8%
Cc1cccc(NC(=O)c2cccc(S(=O)(=O)N(C)c3ccccc3)c2)n1 | 7.31µM* | 24.4% | -12.7% | i | 4.3%
COc1ccc(OC)c(NC(=O)CCCOc2cc(=O)n(C)c3ccccc23)c1 | i | . | . | i | .
COc1ccc(C(=O)/C=C/C(=O)N(Cc2ccc(F)cc2)C(C(=O)NC2CCCCC2)c2ccncc2)c(O)c1 (stereo not given) | 0.731µM* | 8.8% | 18.4µM* | ? | ?
O=C(NC(NC(=S)N1CCOCC1)C(Cl)(Cl)Cl)c1cccc2ccccc12 (stereo not given) | 16.4µM* | 14.5% | 8.5% | i | -6.6%
COc1cccc(-c2cn3nc4c(nc3n2)CCCC4)c1 | ? | ? | ? | 18.4µM* | ?
CCOc1ccc(NC(=O)Nc2cccn(Cc3ccccc3)c2=O)cc1 | 5.8µM* | 16.5% | ? | ? | 10.4%
CC(C)(C)c1ccc(CC(=O)N2CCC2(C)C(=O)Nc2cccc3ccccc23)cc1 (stereo not given) | i | . | . | i | .
COc1ccc2[nH]c(=O)c(CN(CC3CCCO3)C(=O)Nc3ccc(F)cc3)cc2c1 (stereo not given) | 2.59µM* | ? | 7.31µM* | 13µM* | 1.0%
O=C(O)c1ccccc1C(=O)Nc1ccc(Br)c(C(F)(F)F)c1 | i | -3.1% | ? | i | 10.3%
